From the supplement of paper PMC10849652
About 7,900 targets were measured; listed, in parts, are those with a hit and a random draw of the rest. About 0.6% of all pairs of compound and target were hits.

Columns and labels:
Experiment in all cases: log2 fold change, soluble protein after heating vs DMSO (PISA); higher = thermal stabilisation; K562 cells, 10 uM, 30 min; active = over 0.2 and 3.5 SD of the protein, either way, in both replicates (recomputed)
[1] = compound: Cc1ccc(NC(=O)c2ccc(CN3CC[C@H](N(C)C)C3)c(C(F)(F)F)c2)cc1Nc1nccc(-c2cncnc2)n1 [bafetinib]
Summary of the method: (§1)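 K562 cells (2×10^6 cells/mL) were treated with 10 μM compound for 30 min, and aliquots were heated for 3 min over 48°C-58°C. Pooled aliquots were extracted in PBS with 0.5% NP-40 at 4°C, and the supernatant after 21,000xg for 90 min was measured by TMTpro 16plex LC-MS/MS with channel sums equalised. Reported thermal stability, relative to control samples and from duplicates, is a log2 fold change.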

[2] = compound: Cc1cccc(CC(=O)N2CCc3c2ccc(-c2cn(C)c4ncnc(N)c24)c3F)n1
Summary of the method: as §1

[3] = compound: Cc1cn(-c2cc(NC(=O)c3ccc(C)c(Nc4nccc(-c5cccnc5)n4)c3)cc(C(F)(F)F)c2)cn1 [nilotinib]
Summary of the method: as §1

[4] = compound: Cc1nc(Nc2n[nH]c3c2CN(C(=O)N[C@H](CN(C)C)c2ccccc2)C3(C)C)c2sccc2n1
Summary of the method: as §1

[5] = compound: Cc1nc(Nc2ncc(C(=O)Nc3c(C)cccc3Cl)s2)cc(N2CCN(CCO)CC2)n1 [dasatinib]
Summary of the method: as §1

[6] = compound: Cc1ncc(-c2ccnc(Nc3ccc(S(C)(=O)=O)cc3)n2)n1C(C)C
Summary of the method: as §1

[7] = compound: Cn1cc(-c2ccc3c(c2)CCN3C(=O)Cc2cccc(C(F)(F)F)c2)c2c(N)ncnc21
Summary of the method: as §1

[8] = compound: Cn1cc(-c2ccc3nnc(C(F)(F)c4ccc5ncccc5c4)n3n2)cn1
Summary of the method: as §1

[9] = compound: Cn1cncc1[C@@](N)(c1ccc(Cl)cc1)c1ccc2c(c1)c(-c1cccc(Cl)c1)cc(=O)n2C [tipifarnib]
Summary of the method: as §1

[10] = compound: FC(F)(F)c1ccc(/C=C/c2nc(COc3ccc(CCCCn4ccnn4)cc3)co2)cc1 [mubritinib]
Summary of the method: as §1

[11] = compound: NC(=O)Nc1cc(-c2cccc(F)c2)sc1C(=O)N[C@H]1CCCNC1
Summary of the method: as §1

[12] = compound: NC(=O)c1cnc(N[C@@H]2CCCC[C@@H]2N)nc1Nc1cccc(-n2nccn2)c1
Summary of the method: as §1

[13] = compound: NC1(c2ccc(-c3nc4ccn5c(=O)[nH]nc5c4cc3-c3ccccc3)cc2)CCC1
Summary of the method: as §1

[14] = compound: NCC(=O)Nc1ccc(-n2nc(C(F)(F)F)cc2-c2ccc3c(ccc4ccccc43)c2)cc1
Summary of the method: as §1

[15] = compound: Nc1ccccc1NC(=O)c1ccc(CNC(=O)OCc2cccnc2)cc1 [entinostat]
Summary of the method: as §1

[16] = compound: O=C(CCCCCCC(=O)Nc1ccccc1)NO [vorinostat]
Summary of the method: as §1

[17] = compound: O=C(CCCCCCNC(=O)c1cnc(N(c2ccccc2)c2ccccc2Cl)nc1)NO [citarinostat]
Summary of the method: as §1

[18] = compound: O=C(O)c1ccc2c(c1)nc(Nc1cccc(Cl)c1)c1ccncc12 [silmitasertib]
Summary of the method: as §1

[19] = compound: O=C1NC(=O)C(c2cnc3ccccn23)=C1c1cn2c3c(cc(F)cc13)CN(C(=O)N1CCCCC1)CC2
Summary of the method: as §1

[20] = compound: c1cc(OCCN2CCCCC2)cc(-c2n[nH]c3ccc(-c4nnc[nH]4)cc23)c1
Summary of the method: as §1

Measured: log2 fold change

ATOX1 (UniProt O00244)
Sequence of UniProt O00244 (O00244 whole entry, looked up): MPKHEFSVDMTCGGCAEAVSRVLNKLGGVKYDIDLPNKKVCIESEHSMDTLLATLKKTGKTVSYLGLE
active: [9] -0.404
inactive: [1] -0.02 | [2] 0.043 | [3] 0.047 | [4] 0.036 | [5] 0.161 | [6] -0.009 | [7] 0.174 | [8] -0.084 | [10] 0.004 | [11] 0.175 | [12] 0.273 | [13] -0.032 | [14] 0.03 | [15] 0.081 | [16] -0.018 | [17] 0.091 | [18] -0.105 | [19] -0.081 | [20] -0.004

AUP1 (UniProt Q9Y679)
Sequence of UniProt Q9Y679 (Q9Y679 whole entry, looked up): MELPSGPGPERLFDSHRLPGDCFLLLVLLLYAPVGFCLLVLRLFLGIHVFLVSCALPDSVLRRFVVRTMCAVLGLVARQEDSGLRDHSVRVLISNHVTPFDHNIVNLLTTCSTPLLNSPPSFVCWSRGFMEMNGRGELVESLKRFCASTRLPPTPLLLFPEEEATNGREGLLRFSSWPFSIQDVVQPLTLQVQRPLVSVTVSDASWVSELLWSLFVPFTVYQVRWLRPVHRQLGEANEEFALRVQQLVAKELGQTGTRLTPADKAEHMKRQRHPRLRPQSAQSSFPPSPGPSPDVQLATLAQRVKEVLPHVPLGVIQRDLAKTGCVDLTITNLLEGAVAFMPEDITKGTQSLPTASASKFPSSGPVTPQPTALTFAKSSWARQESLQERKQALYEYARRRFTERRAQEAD
inactive: [1] -0.023 | [2] 0.11 | [3] -0.102 | [4] -0.055 | [5] -0.097 | [6] 0.018 | [7] 0.01 | [8] -0.03 | [9] -0.106 | [10] 0.033 | [11] -0.013 | [12] -0.082 | [14] -0.107 | [15] 0.061 | [16] 0.135 | [17] 0.067 | [18] 0.019 | [19] 0.064 | [20] -0.051
active: [13] -0.236

ATP5IF1 (UniProt Q9UII2)
Sequence of UniProt Q9UII2 (Q9UII2 whole entry, looked up): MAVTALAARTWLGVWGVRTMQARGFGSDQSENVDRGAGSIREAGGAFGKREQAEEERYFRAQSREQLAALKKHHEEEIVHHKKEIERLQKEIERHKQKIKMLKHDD
inactive: [1] -0.039 | [2] -0.101 | [3] -0.038 | [4] 0.005 | [5] 0.055 | [6] -0.042 | [7] -0.002 | [8] 0.094 | [9] 0.059 | [10] 0.033 | [11] -0.039 | [12] -0.01 | [13] -0.02 | [14] 0.086 | [15] -0.021 | [16] -0.07 | [17] -0.124 | [18] -0.044 | [19] -0.092 | [20] 0.092

ACSF3 (UniProt Q4G176)
Sequence of UniProt Q4G176 (Q4G176 whole entry, looked up): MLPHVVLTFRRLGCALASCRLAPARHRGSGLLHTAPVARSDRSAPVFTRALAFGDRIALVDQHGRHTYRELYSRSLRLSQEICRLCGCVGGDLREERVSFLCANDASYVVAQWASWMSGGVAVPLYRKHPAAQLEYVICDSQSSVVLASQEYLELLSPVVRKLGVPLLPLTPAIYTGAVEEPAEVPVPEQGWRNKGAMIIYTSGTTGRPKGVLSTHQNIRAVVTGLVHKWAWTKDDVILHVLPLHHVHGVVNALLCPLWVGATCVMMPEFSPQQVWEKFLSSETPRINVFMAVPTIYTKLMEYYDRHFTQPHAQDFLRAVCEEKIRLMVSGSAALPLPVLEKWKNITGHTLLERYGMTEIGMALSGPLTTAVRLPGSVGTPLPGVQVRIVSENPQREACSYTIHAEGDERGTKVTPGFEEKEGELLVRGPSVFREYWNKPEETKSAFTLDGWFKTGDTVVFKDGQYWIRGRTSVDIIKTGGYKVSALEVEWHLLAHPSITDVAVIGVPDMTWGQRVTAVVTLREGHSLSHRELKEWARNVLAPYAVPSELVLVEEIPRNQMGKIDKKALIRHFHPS
inactive: [1] -0.13 | [2] -0.105 | [3] 0.084 | [4] 0.135 | [5] -0.073 | [6] 0.022 | [7] -0.278 | [8] -0.02 | [9] 0.062 | [11] -0.016 | [12] -0.073 | [13] -0.098 | [14] -0.184 | [15] 0.069 | [16] 0.007 | [17] 0.197 | [18] 0.109 | [19] 0.035 | [20] -0.107
active: [10] -0.433

BTBD6 (UniProt Q96KE9)
Sequence of UniProt Q96KE9 (Q96KE9 whole entry, looked up): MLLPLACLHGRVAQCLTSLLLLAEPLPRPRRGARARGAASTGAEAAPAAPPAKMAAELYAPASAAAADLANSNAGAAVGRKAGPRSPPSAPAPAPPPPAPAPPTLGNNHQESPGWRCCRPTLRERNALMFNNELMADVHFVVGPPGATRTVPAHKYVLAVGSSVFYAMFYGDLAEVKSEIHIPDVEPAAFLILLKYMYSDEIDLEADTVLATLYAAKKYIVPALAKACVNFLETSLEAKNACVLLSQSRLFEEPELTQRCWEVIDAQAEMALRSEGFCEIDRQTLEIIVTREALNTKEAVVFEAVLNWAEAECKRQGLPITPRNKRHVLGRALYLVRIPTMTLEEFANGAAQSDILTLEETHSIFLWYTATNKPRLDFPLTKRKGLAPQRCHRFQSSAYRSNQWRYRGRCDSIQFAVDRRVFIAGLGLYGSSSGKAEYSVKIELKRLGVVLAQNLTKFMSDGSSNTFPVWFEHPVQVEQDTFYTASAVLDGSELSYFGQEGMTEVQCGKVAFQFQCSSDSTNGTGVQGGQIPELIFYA
inactive: [1] -0.007 | [2] 0.011 | [3] 0.277 | [4] -0.044 | [5] 0.008 | [6] -0.098 | [7] 0.239 | [8] -0.003 | [9] -0.121 | [10] 0.153 | [11] 0.054 | [12] 0.102 | [13] 0.469 | [14] 0.199 | [15] -0.039 | [16] 0.081 | [17] 0.273 | [18] -0.352 | [19] -0.011 | [20] 0.118

ATP11A (UniProt P98196)
Sequence of UniProt P98196 (P98196 whole entry, looked up): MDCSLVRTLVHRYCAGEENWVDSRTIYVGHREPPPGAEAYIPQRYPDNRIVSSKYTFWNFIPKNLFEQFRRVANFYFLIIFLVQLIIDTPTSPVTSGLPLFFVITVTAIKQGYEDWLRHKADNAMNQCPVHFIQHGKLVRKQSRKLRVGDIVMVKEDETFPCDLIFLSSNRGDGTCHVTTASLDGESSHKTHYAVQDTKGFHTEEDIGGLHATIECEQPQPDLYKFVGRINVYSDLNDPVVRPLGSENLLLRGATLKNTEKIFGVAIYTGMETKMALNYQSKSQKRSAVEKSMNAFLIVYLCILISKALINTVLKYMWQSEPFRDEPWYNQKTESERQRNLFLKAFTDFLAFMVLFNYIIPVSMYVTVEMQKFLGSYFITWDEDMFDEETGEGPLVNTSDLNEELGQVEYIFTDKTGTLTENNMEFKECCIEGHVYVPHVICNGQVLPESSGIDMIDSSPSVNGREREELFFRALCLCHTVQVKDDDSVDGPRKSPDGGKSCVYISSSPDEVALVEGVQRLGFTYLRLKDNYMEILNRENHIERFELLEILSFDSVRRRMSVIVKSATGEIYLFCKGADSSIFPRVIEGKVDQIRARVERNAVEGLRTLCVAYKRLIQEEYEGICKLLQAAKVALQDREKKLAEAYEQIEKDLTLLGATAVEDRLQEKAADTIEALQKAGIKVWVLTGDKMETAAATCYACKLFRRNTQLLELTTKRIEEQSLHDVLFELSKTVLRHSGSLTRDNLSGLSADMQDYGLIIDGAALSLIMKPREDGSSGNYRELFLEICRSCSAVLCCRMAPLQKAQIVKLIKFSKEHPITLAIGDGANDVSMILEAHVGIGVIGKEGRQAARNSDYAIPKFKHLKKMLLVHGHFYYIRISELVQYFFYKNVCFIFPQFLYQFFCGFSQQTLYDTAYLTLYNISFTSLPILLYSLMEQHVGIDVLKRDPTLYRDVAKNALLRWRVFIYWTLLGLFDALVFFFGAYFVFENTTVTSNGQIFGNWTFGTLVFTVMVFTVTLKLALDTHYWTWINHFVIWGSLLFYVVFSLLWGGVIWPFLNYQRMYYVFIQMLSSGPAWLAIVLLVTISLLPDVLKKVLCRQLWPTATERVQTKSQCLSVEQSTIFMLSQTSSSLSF
active: [20] -0.32
inactive: [1] -0.028 | [2] -0.002 | [3] 0.113 | [4] -0.012 | [5] -0.01 | [6] 0.029 | [7] -0.006 | [8] 0.01 | [9] 0.051 | [10] 0.056 | [11] -0.034 | [12] 0.065 | [13] -0.001 | [14] -0.054 | [15] -0.025 | [16] -0.08 | [17] -0.154 | [18] 0.065 | [19] -0.024

ACP2 (UniProt P11117)
Sequence of UniProt P11117 (P11117 whole entry, looked up): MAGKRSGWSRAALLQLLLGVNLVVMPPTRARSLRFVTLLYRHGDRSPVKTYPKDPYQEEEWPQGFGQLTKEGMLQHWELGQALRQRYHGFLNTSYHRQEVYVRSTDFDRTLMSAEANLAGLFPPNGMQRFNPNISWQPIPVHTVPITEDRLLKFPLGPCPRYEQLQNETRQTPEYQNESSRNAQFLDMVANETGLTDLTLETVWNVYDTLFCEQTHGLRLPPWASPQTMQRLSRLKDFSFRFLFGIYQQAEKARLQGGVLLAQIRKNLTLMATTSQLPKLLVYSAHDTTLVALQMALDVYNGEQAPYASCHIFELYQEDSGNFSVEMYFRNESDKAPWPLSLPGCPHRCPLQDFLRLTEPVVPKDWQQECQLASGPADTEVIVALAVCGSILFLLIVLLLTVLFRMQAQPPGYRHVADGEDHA
inactive: [1] -0.107 | [2] -0.06 | [3] 0.002 | [4] -0.006 | [5] 0 | [6] 0.02 | [7] 0.015 | [8] 0.03 | [9] 0.061 | [10] -0.008 | [11] -0.014 | [12] 0.002 | [13] -0.124 | [14] 0.018 | [15] -0.01 | [16] -0.003 | [17] 0.05 | [18] 0.069 | [19] -0.052 | [20] -0.102

AP2B1 isoform 2 (UniProt P63010)
Sequence of UniProt P63010 (P63010 whole entry, looked up): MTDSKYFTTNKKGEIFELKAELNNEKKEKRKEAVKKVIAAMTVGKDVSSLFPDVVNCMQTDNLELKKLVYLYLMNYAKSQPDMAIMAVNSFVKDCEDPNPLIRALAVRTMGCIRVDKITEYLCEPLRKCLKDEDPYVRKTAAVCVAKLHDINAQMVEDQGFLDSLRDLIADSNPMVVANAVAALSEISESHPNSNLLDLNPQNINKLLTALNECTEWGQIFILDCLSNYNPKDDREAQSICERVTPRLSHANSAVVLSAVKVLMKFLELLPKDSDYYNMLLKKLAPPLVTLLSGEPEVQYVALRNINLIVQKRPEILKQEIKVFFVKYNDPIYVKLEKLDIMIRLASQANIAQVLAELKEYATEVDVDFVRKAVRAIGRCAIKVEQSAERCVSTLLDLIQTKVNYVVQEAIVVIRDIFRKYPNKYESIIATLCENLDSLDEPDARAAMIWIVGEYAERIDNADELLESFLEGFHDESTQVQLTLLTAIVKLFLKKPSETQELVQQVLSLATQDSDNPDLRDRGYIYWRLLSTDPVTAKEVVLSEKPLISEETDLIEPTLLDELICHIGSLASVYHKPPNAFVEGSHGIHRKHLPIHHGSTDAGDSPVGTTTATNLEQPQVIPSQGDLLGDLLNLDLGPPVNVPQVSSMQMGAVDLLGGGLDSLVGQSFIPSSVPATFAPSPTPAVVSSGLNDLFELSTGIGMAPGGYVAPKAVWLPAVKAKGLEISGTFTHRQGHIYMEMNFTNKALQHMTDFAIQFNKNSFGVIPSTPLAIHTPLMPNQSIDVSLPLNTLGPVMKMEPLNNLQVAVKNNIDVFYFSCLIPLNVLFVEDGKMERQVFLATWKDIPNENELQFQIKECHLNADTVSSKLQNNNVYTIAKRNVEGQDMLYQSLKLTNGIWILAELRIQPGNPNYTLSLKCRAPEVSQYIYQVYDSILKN
active: [11] -0.225
inactive: [1] 0.024 | [2] -0.01 | [3] -0.019 | [4] 0.019 | [5] 0.035 | [6] -0.032 | [7] -0.029 | [8] 0.004 | [9] -0.014 | [10] -0.01 | [12] 0.01 | [13] 0.037 | [14] 0.002 | [15] 0 | [16] 0.01 | [17] 0.019 | [18] 0.02 | [19] -0.202 | [20] -0.182
